PubChem BioAssay
Calls of active or inactive are those of the source.

Experiments:
[1] = test system: Plasmodium falciparum Sir2 (PF13_0152, Sir2A); assay: pfSir2 binders on small-molecule microarrays, primary screen, biochemical, small-molecule microarray, 635 nm fluorescence (AID 1098); settings: small-molecule microarray binding, fluorescence 635 nm; higher = more signal;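 further: score merges spot fluorescence intensity with its signal-to-noise ratio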
[2] = small-molecule microarray binders of probe aDKK1, primary screen, biochemical, biotinylated probe, 635/667 nm fluorescence (AID 1099); settings: higher = more signal;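 further: score merges 667nm spot fluorescence with signal to noise across triplicate slides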
[3] = small-molecule microarray binders of probe aCHRDL2, primary screen, biochemical, biotinylated probe, 635/667 nm fluorescence (AID 1100); settings: higher = more signal
[4] = splicing luciferase reporter signal modulators, primary screen, spliceosome inhibition project, cell-based, HEK293, splice +/- reporter (AID 1101); settings: luminescence, 24 h, higher = more signal, called active from +8 up or from −8 down;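 further: HEK293 cells carrying a splicing-competent luciferase reporter gene; test concentration not given here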
[5] = target: Fibroblast growth factor 10 (Homo sapiens) (UniProt O15520); assay: FGF10 binders on small-molecule microarrays, primary screen, biochemical, small-molecule microarray, 635 nm fluorescence (AID 1102); settings: FGF10 binding, fluorescence 635 nm, higher = more signal
[6] = test system: glycogen synthase kinase-3 (GSK3A per assay name; protocol says GSK3B); assay: GSK3 binders on small-molecule microarrays, primary screen, biochemical, small-molecule microarray, 635 nm fluorescence, GSK3A (AID 1103); settings: small-molecule microarray binding, fluorescence 635 nm; higher = more signal; further: the record names both GSK3A and GSK3B
[7] = target: Epidermal growth factor receptor (Homo sapiens) (UniProt P00533); assay: EGFR binders on small-molecule microarrays, primary screen, biochemical, small-molecule microarray, 635 nm fluorescence (AID 1104); settings: EGFR binding, higher = more signal;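 further: score merges 667 nm emission intensity with spot signal to noise over triplicate slides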
[8] = target: Follistatin-related protein 3 (Homo sapiens) (UniProt O95633); assay: FSTL3 binders on small-molecule microarrays, primary screen, biochemical, small-molecule microarray, 635 nm fluorescence (AID 1105); settings: FSTL3 binding, higher = more signal;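 further: score merges emission near 667 nm and signal to noise per printed spot across three slides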
[9] = target: Dickkopf-related protein 1 (Homo sapiens) (UniProt O94907); assay: DKK1 binders on small-molecule microarrays, primary screen, biochemical, small-molecule microarray, 635 nm fluorescence scan (AID 1106); settings: DKK1 binding, higher = more signal;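 further: score merges emission near 667 nm with signal to noise over three replicate slides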
[10] = test system: Inhibin beta A chain (activin A); assay: INHBA (activin A) binders on microarrays, primary screen, biochemical, small-molecule microarray, 635 nm fluorescence scan (AID 1107); settings: small-molecule microarray binding, higher = more signal;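 further: mouse activin A protein probed at 4.33 µg/mL on printed slides; score merges bound-protein fluorescence near 667 nm with spot signal-to-noise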
[11] = test system: Human papillomavirus type 1a protein E7 (residues 44-93); assay: HPV1a E7 fragment binders on microarrays, primary screen, biochemical, small-molecule microarray, residues 44-93, 635 nm fluorescence (AID 1108); settings: small-molecule microarray binding, fluorescence 635 nm; higher = more signal;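 further: E7 fragment applied at 1 µg/mL in TBST for 1 h at 4 C; score combines spot fluorescence with its signal to noise ratio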
[12] = modulators of HCV replicon luciferase signal, primary screen, HCV replication inhibitor project, Huh7 cells, luciferase reporter (AID 1109); settings: 48 h, higher = more signal;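 further: huh7 hepatoma cells harbouring a luciferase neomycin HCV replicon reporter; luciferase luminescence as measure of HCV replicon replication; test concentration not given here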
[13] = target: Left-right determination factor 2 (Homo sapiens) (UniProt O00292); assay: LEFTY2 binders on small-molecule microarrays, primary screen, biochemical, small-molecule microarray, 635 nm fluorescence scan (AID 1110); settings: LEFTY2 binding, higher = more signal
[14] = target: Calmodulin-1 (Homo sapiens) (UniProt P0DP23); assay: CALM1 binders on microarrays, EGTA buffer, profiling panel, biochemical, small-molecule microarray, Cy5-labelled CALM1 (AID 1111); settings: Cy5-CALM1 binding fluorescence, higher = more signal;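 further: labelled calmodulin applied in Tris saline Tween buffer holding calcium plus EGTA and DTT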
[15] = target: Calmodulin-1 (Homo sapiens) (UniProt P0DP23); assay: calcium-bound CALM1 binders on microarrays, profiling panel, artefact control for SMM control-protein annotation, biochemical, small-molecule microarray, Cy5-labelled CALM1, plus calcium (AID 1112); settings: Cy5-CALM1 binding fluorescence, higher = more signal;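 further: score merges spot fluorescence with signal to noise from triplicate slides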
[16] = small-molecule microarray binders of probe aWnt5a, primary screen, biochemical, biotinylated probe, 635/667 nm fluorescence (AID 1113); settings: higher = more signal;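 further: score merges 667 nm fluorescence intensity with signal-to-noise per printed feature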
[17] = small-molecule microarray binders of probe aShh, primary screen, biochemical, biotinylated probe, 635/667 nm fluorescence (AID 1114); settings: higher = more signal;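 further: probe is biotin-labelled aShh protein from a stem cell growth factor screen; measures binding of labelled protein to compounds printed on the slide; score merges feature fluorescence at 667 nm with signal-to-noise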
[18] = small-molecule microarray binders of probe aNog, primary screen, biochemical, biotinylated probe, 635/667 nm fluorescence (AID 1115); settings: higher = more signal;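 further: probe is biotinylated aNog protein used at 0.15 µg/mL for 1 h at 4 C; z-score combines 667 nm fluorescence of each spot with its signal to noise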
[19] = target: Torsin-1A-interacting protein 1 (Homo sapiens) (UniProt Q5JTV8); assay: LAP1 binders from COS7 cell lysate, primary screen, small-molecule microarray, 635/667 nm fluorescence (AID 1116); settings: COS7-hLAP1 lysate binding, 635 nm fluorescence, higher = more signal
[20] = target: Alpha-bungarotoxin (Bungarus multicinctus) (UniProt P60615); assay: alpha-bungarotoxin binders on microarray, profiling panel, artefact control for SMM control protein annotation, biochemical, small-molecule microarray, Alexa647 label, 635/667 nm fluorescence (AID 1117); settings: alpha-BTX-A647 binding fluorescence, higher = more signal
Sequence of Alpha-bungarotoxin (Bungarus multicinctus) (P60615 whole entry, looked up): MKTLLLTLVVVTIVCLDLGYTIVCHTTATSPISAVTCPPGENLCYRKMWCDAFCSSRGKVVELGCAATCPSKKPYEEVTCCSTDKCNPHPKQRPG

Sequence of Torsin-1A-interacting protein 1 (Homo sapiens) (Q5JTV8 whole entry, looked up): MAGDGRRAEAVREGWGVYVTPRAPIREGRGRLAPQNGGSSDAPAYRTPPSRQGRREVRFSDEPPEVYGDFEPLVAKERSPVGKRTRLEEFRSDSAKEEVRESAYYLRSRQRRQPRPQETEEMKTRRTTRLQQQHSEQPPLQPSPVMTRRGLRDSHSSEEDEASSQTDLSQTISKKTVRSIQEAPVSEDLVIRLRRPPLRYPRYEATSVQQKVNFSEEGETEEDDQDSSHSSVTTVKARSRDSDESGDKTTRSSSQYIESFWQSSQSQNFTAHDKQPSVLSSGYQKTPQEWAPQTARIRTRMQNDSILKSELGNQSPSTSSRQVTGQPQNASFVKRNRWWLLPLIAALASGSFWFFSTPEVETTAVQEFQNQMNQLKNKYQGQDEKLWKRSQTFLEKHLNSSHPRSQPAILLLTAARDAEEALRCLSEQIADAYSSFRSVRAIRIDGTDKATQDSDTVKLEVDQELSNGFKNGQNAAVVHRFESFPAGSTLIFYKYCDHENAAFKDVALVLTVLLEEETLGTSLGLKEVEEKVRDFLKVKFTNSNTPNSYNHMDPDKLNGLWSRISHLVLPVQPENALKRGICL
Sequence of Fibroblast growth factor 10 (Homo sapiens) (O15520 whole entry, looked up): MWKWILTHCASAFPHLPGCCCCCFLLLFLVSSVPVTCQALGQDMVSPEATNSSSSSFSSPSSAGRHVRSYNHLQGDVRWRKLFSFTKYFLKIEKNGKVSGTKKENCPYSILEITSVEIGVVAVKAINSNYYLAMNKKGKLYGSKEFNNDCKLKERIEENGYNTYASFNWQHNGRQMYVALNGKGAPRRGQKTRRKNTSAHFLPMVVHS
Sequence of Left-right determination factor 2 (Homo sapiens) (O00292 whole entry, looked up): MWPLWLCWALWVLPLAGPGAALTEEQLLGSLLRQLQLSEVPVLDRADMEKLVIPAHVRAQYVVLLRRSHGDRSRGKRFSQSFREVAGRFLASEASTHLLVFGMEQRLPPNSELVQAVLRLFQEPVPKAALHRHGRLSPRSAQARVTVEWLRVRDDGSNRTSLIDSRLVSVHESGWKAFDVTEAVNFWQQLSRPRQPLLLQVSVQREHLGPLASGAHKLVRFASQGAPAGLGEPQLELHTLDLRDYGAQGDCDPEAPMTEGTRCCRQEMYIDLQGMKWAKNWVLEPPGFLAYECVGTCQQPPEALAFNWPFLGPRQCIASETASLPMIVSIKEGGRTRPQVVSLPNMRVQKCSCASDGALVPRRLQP
Sequence of Epidermal growth factor receptor (Homo sapiens) (P00533 whole entry, looked up): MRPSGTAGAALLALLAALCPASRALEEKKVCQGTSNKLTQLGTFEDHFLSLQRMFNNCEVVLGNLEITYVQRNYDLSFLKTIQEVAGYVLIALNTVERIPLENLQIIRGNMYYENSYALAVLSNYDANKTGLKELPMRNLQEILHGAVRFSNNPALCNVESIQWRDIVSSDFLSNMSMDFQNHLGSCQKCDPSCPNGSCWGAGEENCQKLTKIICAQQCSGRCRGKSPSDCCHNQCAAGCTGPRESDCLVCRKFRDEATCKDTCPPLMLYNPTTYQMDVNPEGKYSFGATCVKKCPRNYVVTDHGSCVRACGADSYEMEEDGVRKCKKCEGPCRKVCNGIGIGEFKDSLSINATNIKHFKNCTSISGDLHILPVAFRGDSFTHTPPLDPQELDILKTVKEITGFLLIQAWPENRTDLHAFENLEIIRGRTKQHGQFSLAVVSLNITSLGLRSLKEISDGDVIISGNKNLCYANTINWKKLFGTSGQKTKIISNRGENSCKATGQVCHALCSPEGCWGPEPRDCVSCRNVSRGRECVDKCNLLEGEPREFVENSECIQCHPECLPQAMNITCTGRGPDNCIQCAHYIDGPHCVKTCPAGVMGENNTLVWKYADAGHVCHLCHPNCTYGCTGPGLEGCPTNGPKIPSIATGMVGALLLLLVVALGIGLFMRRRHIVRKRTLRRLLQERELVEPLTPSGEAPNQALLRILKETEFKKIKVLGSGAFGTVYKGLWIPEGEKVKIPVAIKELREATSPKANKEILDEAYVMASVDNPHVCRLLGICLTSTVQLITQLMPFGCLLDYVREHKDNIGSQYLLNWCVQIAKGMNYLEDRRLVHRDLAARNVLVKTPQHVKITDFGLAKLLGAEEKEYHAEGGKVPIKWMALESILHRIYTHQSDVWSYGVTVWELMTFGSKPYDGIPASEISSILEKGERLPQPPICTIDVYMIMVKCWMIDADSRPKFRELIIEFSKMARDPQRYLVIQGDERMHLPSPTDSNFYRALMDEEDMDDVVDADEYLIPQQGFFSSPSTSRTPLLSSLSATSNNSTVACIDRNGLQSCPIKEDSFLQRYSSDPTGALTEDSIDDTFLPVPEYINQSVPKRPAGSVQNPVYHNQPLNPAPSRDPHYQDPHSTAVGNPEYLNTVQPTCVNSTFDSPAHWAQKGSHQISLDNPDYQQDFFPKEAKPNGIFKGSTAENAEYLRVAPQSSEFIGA
Sequence of Dickkopf-related protein 1 (Homo sapiens) (O94907 whole entry, looked up): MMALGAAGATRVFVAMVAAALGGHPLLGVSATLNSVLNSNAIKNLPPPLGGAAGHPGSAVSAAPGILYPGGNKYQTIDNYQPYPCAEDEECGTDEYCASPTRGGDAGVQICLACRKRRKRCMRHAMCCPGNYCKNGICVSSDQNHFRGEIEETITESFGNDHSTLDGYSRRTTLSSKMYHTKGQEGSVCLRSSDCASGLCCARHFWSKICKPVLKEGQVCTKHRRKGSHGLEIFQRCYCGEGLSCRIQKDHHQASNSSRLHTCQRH
Sequence of Follistatin-related protein 3 (Homo sapiens) (O95633 whole entry, looked up): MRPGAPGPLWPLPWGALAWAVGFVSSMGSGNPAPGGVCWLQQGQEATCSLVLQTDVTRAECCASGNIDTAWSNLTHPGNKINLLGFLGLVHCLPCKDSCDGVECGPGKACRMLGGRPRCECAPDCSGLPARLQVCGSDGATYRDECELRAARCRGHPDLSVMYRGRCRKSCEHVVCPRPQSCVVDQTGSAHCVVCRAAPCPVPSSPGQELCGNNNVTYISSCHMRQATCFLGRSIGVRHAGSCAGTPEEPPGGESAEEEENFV

Structure (SMILES) | composite z-score [1] | composite z-score [2] | composite z-score [3] | z-score [4] | composite z-score [5] | composite z-score [6] | composite z-score [7] | composite z-score [8] | composite z-score [9] | composite z-score [10] | composite z-score [11] | z-score [12] | composite z-score [13] | composite z-score [14] | composite z-score [15] | composite z-score [16] | composite z-score [17] | composite z-score [18] | composite z-score [19] | composite z-score [20]
CC(C)(C)OC(=O)CC[C@]1(C(N)=O)N=C(c2ccc(OCCCO)cc2)O[C@H]1c1ccccc1 | 0.883 | 1.32 | 1.35 | 0.138 (inactive) | 1.36 | 0.555 | -0.589 | -0.188 | -1.16 | 0.976 | -0.0059 | 0.666 | -0.23 | 2.64 | 1.66 | 0.116 | 0.707 | 1.36 | 3.07 | 2.12
CC(C)Cc1ccc(CN2CC[C@@H](N)C2)cc1 | 0.472 | -0.459 | -0.275 | -1.75 (inactive) | -1.16 | -0.727 | -1.06 | -0.431 | -0.444 | 0.419 | -2.06 | -4.41 | -0.669 | -0.387 | 0.36 | -0.274 | -0.147 | 0.023 | -1.24 | -0.118
CC#CC(=O)Oc1ccc(Br)cc1C=CC(=O)OCC | -0.384 | 0.321 | 0.481 | 1.07 (inactive) | -0.0853 | -0.108 | -0.257 | 0.137 | -0.382 | 1.24 | 1.23 | -2.4 | -0.034 | -0.323 | -0.465 | -0.0154 | 0.42 | 0.302 | 0.286 | 0.683
COc1ccc([Si](C)(C)[C@@H]2[C@@H](CC(=O)N3CCC[C@H]3CO)O[C@]3(C(=O)N(Cc4cccc(I)c4)c4ccccc43)[C@H]2C)cc1 | 0.541 | 0.0446 | 0.0665 | -0.404 (inactive) | 1.05 | 1.13 | 1.2 | 1.44 | 1.92 | 0.946 | 1.32 | -2.72 | 1.39 | 0.374 | 0.935 | 0.116 | -0.138 | -0.0173 | 1.62 | 0.181
C=CCN1C(=O)[C@]2(Cc3ccccc3)N=C(c3ccc(OCCCO)cc3)O[C@@H]2c2ccccc21 | 1.16 | 0.0729 | 0.795 | -1.37 (inactive) | 0.755 | 1.27 | 0.781 | 0.878 | 0.547 | 1.13 | 1.45 | -1.84 | 0.993 | 0.893 | -0.672 | -0.0519 | 0.531 | -0.802 | 0.251 | 1.04
COCCOC(=O)N1C(=O)[C@@]2(c3ccccc31)[C@H](c1ccc(OCCO)cc1)N1[C@H](c3ccccc3)[C@H](c3ccccc3)OC(=O)[C@H]1[C@@H]2C(=O)N1CCc2cc(OC)c(OC)cc2C1 | 1.53 | 0.305 | 0.232 | -1.02 (inactive) | 1.29 | 1.3 | 0.738 | 1.42 | 0.476 | 0.355 | 1.16 | -2.15 | 1.03 | 1.2 | 0.0721 | -0.001 | 0.0141 | 0.603 | 0.977 | 2.23
COc1ccc([Si](C)(C)[C@@H]2[C@@H](CC(=O)N3Cc4ccccc4C[C@H]3CO)O[C@]3(C(=O)N(Cc4cccc(N5CCC5=O)c4)c4ccccc43)[C@H]2C)cc1 | 1.22 | -0.0652 | 0.119 | -0.432 (inactive) | 0.48 | 0.611 | 0.73 | 0.692 | 0.641 | 0.886 | 1.12 | -3.58 | 0.558 | 0.18 | 0.0915 | -0.1 | -0.0709 | 0.0001 | 0.111 | 1.08
COC(=O)c1c(CC[C@@H](CO)NC(=O)N[C@@H](Cc2ccccc2)Cn2cc(-c3ccccn3)nn2)oc(C(=O)N2CCOCC2)c1C(=O)OC | 0.327 | -0.299 | -0.247 | 0.373 (inactive) | 0.136 | -0.27 | -0.002 | 0.172 | -0.296 | 0.119 | -0.593 | 0.209 | 0.0348 | -0.194 | 0.0715 | -0.204 | 0.0796 | 0.151 | 0.167 | 0.0762
COc1ccc(C(O)C2C=CC3C(=O)N(C)C(=O)C3N2NC(=O)OC(C)(C)C)c2ccccc12 (stereo not given) | 1.47 | 0.578 | 1.01 | 1.41 (inactive) | 1.16 | 1.27 | 0.138 | 1.32 | -0.557 | 0.441 | 1.5 | -1.45 | -0.107 | 1.56 | 0.47 | 0.246 | 0.275 | 1.8 | 0.163 | 1.17
